Five molecules from PubChem BioAssay (NCATS) can be followed below.

The nature of experiment [1]: Cytometric Cell-Based qHTS for Inhibitors of the mTORC1 Signaling Pathway in MEF (Tsc2-/-, p53-/-) Cells (AID 2660).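 Further: Tsc2 and p53 null MEFs carrying empty vector with compound for 24 h; percent of cells above a phospho-rpS6 to PI ratio cutoff in each well; series mostly up to about 38 µM.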 From the text:
NIH Molecular Libraries Probe Production Centers Network [MLPCN]
NIH Chemical Genomics Center [NCGC]
Assay Submitter (PI): Blenis, John; Hoffman, Greg; Harvard University
NCGC Assay Overview: The mammalian target of rapamycin (mTOR) is an intracellular serine/threonine kinase Aberrant regulation of mTOR signaling plays a causative role in a number of human diseases, including cancer, benign tumors such as lymphangioleiomyomatosis (LAM) and Tuberous Sclerosis Complex (TSC), and metabolic diseases such as diabetes and obesity. This project aims to identify inhibitors of ribosomal protein S6 (rpS6) phosphorylation. The phosphorylation of rpS6 is a key event downstream of mTOR activation. The assay uses a phospho-specific antibody of phospho-rpS6 to detect inhibitors of mTOR activation. Mutations in the Tsc1 and Tsc2 genes are the underlying genetic lesions responsible for TSC, causing constitutive activation of the mTORC1 pathway and leading to profound effects on cell metabolism. […]
For quantitative high throughput analysis of mTORC1 signaling, we developed a cell-based assay for immuno-fluorescence based detection of rpS6 phosphorylation on the Acumen Explorer that will be used a platform for the primary small molecule screen. […] The fluorescence emission from the Alexa-488 conjugated rpS6 phospho-235/236 antibody staining is selected using a […] band pass filter. Fluorescence emission from the PI stain is selected using a 575-640 nm band pass filter. The normalized phospho-S6 staining is calculated as the ratio of the integrated Alexa 488 intensity divided by the integrated PI intensity for the single concentration rapamycin control (7.5 nM) and DMSO columns. […]
(In general: qHTS replaces the single test concentration by a dilution series.)

The nature of experiment [2]: qHTS for differential inhibitors of proliferation of Plasmodium falciparum line 3D7 (AID 1876).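 Further: parasite growth measured after three days of culture.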
The nature of experiment [3]: qHTS for differential inhibitors of proliferation of Plasmodium falciparum line D10 (AID 1877).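 Further: parasites grown with compound for 72 h before DNA staining.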
The nature of experiment [4]: qHTS for differential inhibitors of proliferation of Plasmodium falciparum line Dd2 (AID 1882).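 Further: series mostly up to about 29 µM; compound exposure of 72 h on infected erythrocytes; nearly all actives have a fitted effect of over 65% in size.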 A digest of the protocol: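 RBC culture, 0.3% parasitemia / 2.5% Hct final; cpd added by pin tool in DMSO; 72 h, 37 C, 5% CO2; lysis buffer + SYBR Green I, o/n RT dark; FI 485/535; norm. to artemisinin 0.29 uM and DMSO.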
A short description of experiment [5]: qHTS for differential inhibitors of proliferation of Plasmodium falciparum line W2 (AID 1883).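 Further: parasites grown with compound for 72 h before lysis and staining.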
Experiment [6] is described as follows: qHTS for differential inhibitors of proliferation of Plasmodium falciparum line HB3 (AID 1886).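 Further: parasites grown with compound for 72 h before SYBR Green readout.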
In experiment [7] the target is Ferritin light chain (Equus caballus) (UniProt P02791). As to the kind of experiment: qHTS Validation Assay for Identification of Novel General Anesthetics (AID 2323). Further: series mostly up to about 77 µM. A digest of the protocol:
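10 uM horse-spleen apoferritin + 1-AMA (50% saturated, PBS); cpd pin-transferred, 10 min RT. Ex 380/Em 535 nm endpoint. Activity normalized between free 1-AMA and 1-AMA/apoferritin; 4-parameter Hill fit of concentration-response.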

Experiment [8] deals with ATP-dependent DNA helicase Q1 (Homo sapiens) (UniProt P46063). As to the kind of experiment: qHTS Validation Assay for Inhibitors of RecQ-Like Dna Helicase 1 (RECQ1) (AID 2353). A digest of the protocol:
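RECQ1T1 50 nM; forked duplex (20 bp + 30-nt ss tails) 200 nM, ATP 2 mM final; pH 8.0, 2 mM MgCl2, 2.5 ug/ml poly(dI-dC); 15 min compound preincubation; discontinuous kinetic read over 2 h at RT.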

Experiment [9] deals with RecQ-like DNA helicase BLM (Homo sapiens) (UniProt P54132). The experiment is described as follows: qHTS Validation Assay for Inhibitors of Bloom's syndrome helicase (BLM) (AID 2364). In a few lines: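 50 nM BLM preincubated 15 min at room temperature with compound in pH 8.0 Tris buffer containing 2.5 ug/ml poly(dI-dC); started with 200 nM TAMRA/BHQ-2 forked duplex and 2 mM ATP (final). Unwinding read as TAMRA fluorescence increase, two reads 2 h apart.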

A short description of experiment [10]: qHTS Assay for Identification of Small Molecule Inducers of Hypoxia Response (AID 2120; active means well fitted curve in the direction sought with a large enough effect in the signal ratio, with a control signal flat, not every such curve was filed as active; the % refers to the signal ratio). In a few lines: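 Read-out: CCF4 FRET emission ratio 460nm/530nm (excitation 405nm), converted to %Activity, with AC50 fitted across a compound titration. ME-180 cells carried an HRE-driven beta-lactamase reporter; compound exposure 17 h, 37 degrees C.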

Results filed as inconclusive are left out. The source made the active and inactive calls. Unless noted, the call rests on the fitted dose curve; in most records, active means well fitted curve in the direction sought with a large enough effect; inconclusive means small, poorly fitted or top-dose-only effect, or another doubt; inactive means no such curve, though single readings can be large; an effect the other way counts as inactive or inconclusive.

ATP-dependent DNA helicase Q1 (Homo sapiens), sequence (P46063 whole entry, looked up): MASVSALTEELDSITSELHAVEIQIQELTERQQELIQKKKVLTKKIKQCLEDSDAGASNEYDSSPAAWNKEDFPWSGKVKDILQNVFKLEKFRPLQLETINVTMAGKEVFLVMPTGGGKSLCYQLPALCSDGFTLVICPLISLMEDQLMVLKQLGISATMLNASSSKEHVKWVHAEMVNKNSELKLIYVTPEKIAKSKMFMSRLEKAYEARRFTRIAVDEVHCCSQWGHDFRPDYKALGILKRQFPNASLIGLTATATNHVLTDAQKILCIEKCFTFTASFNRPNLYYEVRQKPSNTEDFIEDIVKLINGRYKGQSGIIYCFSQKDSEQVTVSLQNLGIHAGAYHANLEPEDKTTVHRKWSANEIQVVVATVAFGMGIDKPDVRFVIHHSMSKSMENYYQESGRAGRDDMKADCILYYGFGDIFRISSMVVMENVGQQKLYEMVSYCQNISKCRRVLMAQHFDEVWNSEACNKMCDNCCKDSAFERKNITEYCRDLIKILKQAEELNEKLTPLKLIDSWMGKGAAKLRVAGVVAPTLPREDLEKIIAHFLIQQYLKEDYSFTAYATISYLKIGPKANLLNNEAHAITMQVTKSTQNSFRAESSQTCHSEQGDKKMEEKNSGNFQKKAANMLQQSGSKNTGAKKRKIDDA
RecQ-like DNA helicase BLM (Homo sapiens), sequence (P54132 whole entry, looked up): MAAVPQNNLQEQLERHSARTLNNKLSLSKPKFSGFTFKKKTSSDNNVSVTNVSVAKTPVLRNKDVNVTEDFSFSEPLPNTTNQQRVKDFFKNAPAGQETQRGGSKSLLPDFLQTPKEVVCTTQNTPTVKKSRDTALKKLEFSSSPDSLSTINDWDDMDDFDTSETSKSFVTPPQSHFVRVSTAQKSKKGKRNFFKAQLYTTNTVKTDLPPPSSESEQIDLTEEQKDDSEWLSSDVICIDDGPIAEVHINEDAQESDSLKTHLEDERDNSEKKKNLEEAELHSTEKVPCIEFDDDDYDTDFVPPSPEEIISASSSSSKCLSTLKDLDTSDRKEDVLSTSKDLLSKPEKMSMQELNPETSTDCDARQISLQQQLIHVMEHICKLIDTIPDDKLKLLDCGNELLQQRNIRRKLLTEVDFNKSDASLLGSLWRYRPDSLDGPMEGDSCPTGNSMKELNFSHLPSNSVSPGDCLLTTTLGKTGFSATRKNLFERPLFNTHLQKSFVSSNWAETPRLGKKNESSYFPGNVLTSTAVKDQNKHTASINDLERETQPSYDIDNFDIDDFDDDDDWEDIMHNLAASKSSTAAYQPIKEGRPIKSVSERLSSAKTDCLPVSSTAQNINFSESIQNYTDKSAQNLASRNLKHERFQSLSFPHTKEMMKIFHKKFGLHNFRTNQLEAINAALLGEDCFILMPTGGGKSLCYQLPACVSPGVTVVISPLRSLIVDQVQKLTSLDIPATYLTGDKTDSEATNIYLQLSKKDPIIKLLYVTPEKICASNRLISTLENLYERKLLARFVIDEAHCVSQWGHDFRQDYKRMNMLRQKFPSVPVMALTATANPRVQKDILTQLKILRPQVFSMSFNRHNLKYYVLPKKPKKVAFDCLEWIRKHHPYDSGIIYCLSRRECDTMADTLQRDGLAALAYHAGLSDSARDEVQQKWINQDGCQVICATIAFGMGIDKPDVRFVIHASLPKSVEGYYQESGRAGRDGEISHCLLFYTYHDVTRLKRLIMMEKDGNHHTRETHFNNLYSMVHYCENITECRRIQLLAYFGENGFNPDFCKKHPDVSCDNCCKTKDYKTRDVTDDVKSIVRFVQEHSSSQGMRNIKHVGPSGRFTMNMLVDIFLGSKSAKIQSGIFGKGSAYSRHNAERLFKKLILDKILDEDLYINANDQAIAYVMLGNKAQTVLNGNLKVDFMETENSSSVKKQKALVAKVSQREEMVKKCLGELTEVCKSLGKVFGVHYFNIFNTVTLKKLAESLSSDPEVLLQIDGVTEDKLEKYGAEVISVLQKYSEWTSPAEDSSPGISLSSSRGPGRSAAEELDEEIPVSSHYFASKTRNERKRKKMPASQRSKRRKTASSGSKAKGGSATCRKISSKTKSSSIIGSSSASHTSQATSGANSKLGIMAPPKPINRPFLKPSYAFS
Ferritin light chain (Equus caballus), sequence (P02791 2-175 limits assumed): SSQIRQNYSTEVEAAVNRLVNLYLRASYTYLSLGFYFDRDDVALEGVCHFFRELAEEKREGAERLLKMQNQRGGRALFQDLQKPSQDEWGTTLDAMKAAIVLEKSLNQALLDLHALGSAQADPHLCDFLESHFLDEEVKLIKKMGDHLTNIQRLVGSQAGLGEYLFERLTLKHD

Consider `COc1ccc2cc([S+]([O-])Cc3ncc(C)c(OC)c3C)nc2c1`, for which the molecule was classed as inactive in [1].
On the same count and under the same terms, to `CN[C@H](CC(C)C)C(=O)N[C@H]1C(=O)N[C@@H](CC(N)=O)C(=O)N[C@@H]2C(=O)N[C@H]3C(=O)N[C@H](C(=O)N[C@H](C(=O)O)c4cc(O)cc(O)c4-c4cc3ccc4O)[C@H](O)c3ccc(c(Cl)c3)Oc3cc2cc(c3O[C@@H]2O[C@H](CO)[C@@H](O)[C@H](O)[C@@H]2O[C@H]2C[C@](C)(N)[C@H](O)[C@H](C)O2)Oc2ccc(cc2Cl)[C@H]1O` belongs “inactive”; to `O=c1[nH]c(=O)n([C@H]2C[C@@H](O)[C@@H](CO)O2)cc1C=CBr`, “inactive”.
With `N=c1ccn2c(n1)O[C@H]1[C@@H](O)[C@@H](CO)O[C@H]12`, the outcome in [2], in experiment [3], in [4], in experiment [5], in experiment [6] and in experiment [7] was inactive. The outcome in [8] and in experiment [9] was inactive.
On to `Cc1cc(O)c2c(c1)C(=O)c1cccc(O)c1C2=O`, for which the call in experiment [10] was inactive.
